Laboratory results taken from PubChem BioAssay (NCI).
The panel holds about 79,000 compounds, 15% with a hit somewhere; the sample as a whole holds those more often. A number with no mark means an inactive call. Calls of active or inactive are those of the source. Rule as the data show it: active = growth inhibition above about 70%; inactive = the rest.

Assays:
[1] = NCI Yeast Anticancer Drug Screen. Data for the rad50 strain (AID 155);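 also: 0% = growth of vehicle-only cultures of the same strain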; conditions: S. cerevisiae rad50 strain growth inhibition; at 50.0 µM; stronger effect = higher value
Procedure, shortened: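 Readout: growth inhibition relative to vehicle-treated cultures. Compound exposure was carried out in a genetically defined yeast strain deficient in DNA damage repair.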

[2] = NCI Yeast Anticancer Drug Screen. Data for the mec2-1 strain (AID 157); conditions: S. cerevisiae mec2-1 strain, at 50.0 µM, stronger effect = higher value
Procedure, shortened: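 Test agents were screened against the mec2-1 yeast strain, with defined DNA repair or cell cycle alteration. Growth was scored as inhibition against vehicle-only controls.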

[3] = NCI Yeast Anticancer Drug Screen. Data for the sgs1 mgt1 strain (AID 161);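 also: 0% = growth of cultures given vehicle only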; conditions: S. cerevisiae sgs1 mgt1 strain, at 50.0 µM, stronger effect = higher value
Procedure, shortened: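 Mutant yeast exposed to compound; growth scored against vehicle-only wells.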

[4] = NCI Yeast Anticancer Drug Screen. Data for the cln2 rad14 strain (AID 165);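 also: 0% = growth equal to vehicle treated cultures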; conditions: S. cerevisiae cln2 rad14 strain, at 50.0 µM, stronger effect = higher value
Procedure, shortened: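 Growth of compound-exposed yeast (cln2 rad14 genotype) measured and expressed as inhibition relative to vehicle.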

[5] = NCI Yeast Anticancer Drug Screen. Data for the bub3 strain (AID 167); conditions: S. cerevisiae bub3 mutant strain, at 50.0 µM, stronger effect = higher value
Procedure, shortened: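 Readout: yeast growth inhibition, expressed relative to vehicle-only wells. The test organism is a mutant strain from a panel with lesions in DNA repair or checkpoint genes.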

[6] = NCI Yeast Anticancer Drug Screen. Data for the mlh1 rad18 strain (AID 175); conditions: S. cerevisiae mlh1 rad18 strain growth inhibition; at 50.0 µM; stronger effect = higher value
Procedure, shortened: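 In this whole-cell yeast screen, a strain with altered DNA damage repair is challenged with compound, and its growth is measured against matched vehicle-treated controls.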

CC(Sc1ccccn1)C(=O)c1ccccc1 (configuration not stated)
growth inhibition [1]: -1.55%
growth inhibition [2]: -6.75%
growth inhibition [3]: -4.05%
growth inhibition [4]: -52.5%
growth inhibition [5]: -9.05%
growth inhibition [6]: 1.2%

CCN(CC)CCNC(=O)Nc1ccc(OC)cc1
growth inhibition [1]: 2.15%
growth inhibition [2]: 24%
growth inhibition [3]: 13.8%
growth inhibition [4]: -0.05%
growth inhibition [5]: 32.8%
growth inhibition [6]: 7.65%

CSCc1cc(C)ccc1NC(C)=O
growth inhibition [1]: 0.5%
growth inhibition [2]: -7.85%
growth inhibition [3]: -0.75%
growth inhibition [4]: -16.5%
growth inhibition [5]: -13.2%
growth inhibition [6]: 10.8%

CC(=O)N(c1c(N)[nH]c(=O)n(C)c1=O)C1OC(CO)C(O)C(O)C1O (configuration not stated)
growth inhibition [1]: -1.65%
growth inhibition [2]: 2.8%
growth inhibition [3]: 19.1%
growth inhibition [4]: -5%
growth inhibition [5]: 4.3%
growth inhibition [6]: 12.4%

O=c1c2cnccc2cc2n1CCc1c-2[nH]c2ccccc12
growth inhibition [1]: 88.4% (active)
growth inhibition [2]: 89.3% (active)
growth inhibition [3]: 88.8% (active)
growth inhibition [4]: 90.2% (active)
growth inhibition [5]: 69.8%
growth inhibition [6]: 86.4% (active)

O=C(n1[nH]c(=O)n(-c2ccc([N+](=O)[O-])cc2)c1=O)C(Cl)(Cl)Cl
growth inhibition [1]: 7.9%
growth inhibition [2]: -15.3%
growth inhibition [3]: 22.5%
growth inhibition [4]: 7.6%
growth inhibition [5]: 12.7%
growth inhibition [6]: -28.9%

O=C1CN(/N=C/c2ccc(-c3cccc(C(F)(F)F)c3)o2)C(=O)N1
growth inhibition [1]: 36.4%
growth inhibition [2]: 18.4%
growth inhibition [3]: 19.8%
growth inhibition [4]: -19.3%
growth inhibition [5]: 16.2%
growth inhibition [6]: 21.1%

CC1OS(=O)(=O)CS(=O)(=O)OC1C (configuration not stated)
growth inhibition [1]: -50.1%
growth inhibition [2]: -24.9%
growth inhibition [3]: -12.8%
growth inhibition [4]: -61.4%
growth inhibition [5]: 4.8%
growth inhibition [6]: -6.15%

Nc1ccc(N=Nc2c(S(=O)(=O)O)cc3cc(S(=O)(=O)O)cc(O)c3c2O)cc1
growth inhibition [1]: -30.8%
growth inhibition [2]: -16.4%
growth inhibition [3]: -29.5%
growth inhibition [4]: -23.9%
growth inhibition [5]: 6.55%
growth inhibition [6]: 10.8%

O=c1c2n(c(=O)c3n1CCC=3)CCC=2
growth inhibition [1]: -2.5%
growth inhibition [2]: -13.5%
growth inhibition [3]: -0.6%
growth inhibition [4]: -25.1%
growth inhibition [5]: -6.85%
growth inhibition [6]: 9.35%

C=CS(=O)(=O)CCCCCCCCCCCCCC
growth inhibition [1]: 28.1%
growth inhibition [2]: 27.6%
growth inhibition [3]: 28.9%
growth inhibition [4]: 2.1%
growth inhibition [5]: -5%
growth inhibition [6]: 29.5%

CC(C)(C)[Si](C)(C)OCC1CCC(n2cnc3c(=O)[nH]cnc32)O1 (configuration not stated)
growth inhibition [1]: 14.7%
growth inhibition [2]: -6.75%
growth inhibition [3]: 7.6%
growth inhibition [4]: -4.1%
growth inhibition [5]: 12.8%
growth inhibition [6]: -7.25%

Cn1c2ccccc2n2c(=O)c3c(c(C#N)c12)CCCC3
growth inhibition [1]: -31.1%
growth inhibition [2]: -35.2%
growth inhibition [3]: -3.1%
growth inhibition [4]: -0.35%
growth inhibition [5]: -20.6%
growth inhibition [6]: -21.7%

C/C(=C/c1ccccc1)OC(=O)c1ccccc1
growth inhibition [1]: 25.7%
growth inhibition [2]: 4.55%
growth inhibition [3]: 10.8%
growth inhibition [4]: -1.85%
growth inhibition [5]: 26.4%
growth inhibition [6]: 36.2%

O=C(O)C1CCC2SC(F)(F)C(F)(F)C2C1 (configuration not stated)
growth inhibition [1]: -4.05%
growth inhibition [2]: 12.2%
growth inhibition [3]: 2.65%
growth inhibition [4]: 12.5%
growth inhibition [5]: 8.55%
growth inhibition [6]: 11.6%

CCCCC#CCN(CCCC)CCCC
growth inhibition [1]: -19.6%
growth inhibition [2]: 1%
growth inhibition [3]: -2.55%
growth inhibition [4]: 13.3%
growth inhibition [5]: 11.3%
growth inhibition [6]: -29%

CC1CC(C)OC(C)(c2ccccc2)O1 (configuration not stated)
growth inhibition [1]: 21.4%
growth inhibition [2]: -6%
growth inhibition [3]: -0.9%
growth inhibition [4]: -33.1%
growth inhibition [5]: -18.5%
growth inhibition [6]: 8.6%

C[N+]1(Cc2ccccc2)CCC(=O)CC1
growth inhibition [1]: 4.05%
growth inhibition [2]: -12.9%
growth inhibition [3]: -7.1%
growth inhibition [4]: -13.1%
growth inhibition [5]: 10.9%
growth inhibition [6]: -13.8%

Clc1ccc(Cl)nc1
growth inhibition [1]: -8.25%
growth inhibition [2]: -8.25%
growth inhibition [3]: -8.2%
growth inhibition [4]: -13.7%
growth inhibition [5]: 2.75%
growth inhibition [6]: 5.45%

CC1(C)CCCc2c(-c3ccccc3)cc3c4[nH]c5ccccc5c4cc[n+]3c21
growth inhibition [1]: 23.6%
growth inhibition [2]: -5.4%
growth inhibition [3]: 11.1%
growth inhibition [4]: 3.65%
growth inhibition [5]: -2.5%
growth inhibition [6]: 7%

COc1ccc(C(=O)N=C(N)n2nc(C)cc2C)cc1
growth inhibition [1]: -37.8%
growth inhibition [2]: -1.35%
growth inhibition [3]: -1%
growth inhibition [4]: -16.1%
growth inhibition [5]: 31.9%
growth inhibition [6]: -0.75%

COc1cc(S(N)(=O)=O)c(OC)cc1N
growth inhibition [1]: 21.1%
growth inhibition [2]: -28.2%
growth inhibition [3]: -11.4%
growth inhibition [4]: 8.8%
growth inhibition [5]: -5.6%
growth inhibition [6]: -10.1%

CC(C)Oc1c(NCCO)c2cc(Cl)ccc2oc1=O
growth inhibition [1]: -3.5%
growth inhibition [2]: 10.9%
growth inhibition [3]: 20.5%
growth inhibition [4]: -66.2%
growth inhibition [5]: -1.1%
growth inhibition [6]: -12.1%

BrC1Cc2ccccc2C(Br)Cc2ccccc21 (configuration not stated)
growth inhibition [1]: -7.65%
growth inhibition [2]: -5.1%
growth inhibition [3]: -1.05%
growth inhibition [4]: -47.5%
growth inhibition [5]: 4%
growth inhibition [6]: -9.6%

COC1(OC)C(Cl)=C(Cl)C2C1C1(Cl)C(Cl)=C(Cl)C2(Cl)C1(OC)OC (configuration not stated)
growth inhibition [1]: 39.9%
growth inhibition [2]: 10.1%
growth inhibition [3]: 1.7%
growth inhibition [4]: 13.6%
growth inhibition [5]: 2.2%
growth inhibition [6]: 5.3%

CCN1C(=O)CS/C1=N/NC(=O)C(O)(c1ccccc1)C1C=CC=CC1 (configuration not stated)
growth inhibition [1]: -9.6%
growth inhibition [2]: -21.1%
growth inhibition [3]: 2.6%
growth inhibition [4]: 10.3%
growth inhibition [5]: 0.25%
growth inhibition [6]: 4.75%

Cc1ccsc1C(=O)C(CC(=O)c1cccs1)c1ccsc1 (configuration not stated)
growth inhibition [1]: -5.45%
growth inhibition [2]: -8.45%
growth inhibition [3]: -0.9%
growth inhibition [4]: 17.3%
growth inhibition [5]: 25.4%
growth inhibition [6]: 16.4%

Oc1ccc2ccccc2c1CNC1CCCCC1
growth inhibition [1]: -9.05%
growth inhibition [2]: -18.9%
growth inhibition [3]: -9.05%
growth inhibition [4]: -26.1%
growth inhibition [5]: 29.7%
growth inhibition [6]: -26.6%

CN(/N=C/c1cccc2cccnc12)c1ccccc1
growth inhibition [1]: 8.9%
growth inhibition [2]: 6.3%
growth inhibition [3]: -0.45%
growth inhibition [4]: 29.4%
growth inhibition [5]: 14.6%
growth inhibition [6]: 16.7%

O=C(O)COc1ccccc1OCC(=O)O
growth inhibition [1]: 17.4%
growth inhibition [2]: 7.3%
growth inhibition [3]: -8.6%
growth inhibition [4]: 0.6%
growth inhibition [5]: -0.1%
growth inhibition [6]: 1.2%

CCC(=C(C#N)C#N)c1cc(OC)c(OC)c(OC)c1
growth inhibition [1]: -43%
growth inhibition [2]: -31.8%
growth inhibition [3]: -24.2%
growth inhibition [4]: -16.2%
growth inhibition [5]: -26.5%
growth inhibition [6]: -13.8%

O=C1c2ccccc2C(=O)N1C1Nc2ccccc2N1
growth inhibition [1]: 20%
growth inhibition [2]: 10.6%
growth inhibition [3]: 9.3%
growth inhibition [4]: -0.1%
growth inhibition [5]: 16.7%
growth inhibition [6]: 14.8%

CCOC(=O)/C=C\SCC(=O)OCC
growth inhibition [1]: -8.95%
growth inhibition [2]: -4.1%
growth inhibition [3]: -6.3%
growth inhibition [4]: -33.4%
growth inhibition [5]: 4.1%
growth inhibition [6]: -14.9%

COc1ccc2ccc3c4c(c(=O)[nH]c3c2n1)CCC4
growth inhibition [1]: 44%
growth inhibition [2]: 28.8%
growth inhibition [3]: 33.7%
growth inhibition [4]: 2.55%
growth inhibition [5]: 9.95%
growth inhibition [6]: 30.9%

O=C(Nc1cc2cc([N+](=O)[O-])ccc2oc1=O)c1cccs1
growth inhibition [1]: -12.2%
growth inhibition [2]: -30.7%
growth inhibition [3]: -6.8%
growth inhibition [4]: 4.85%
growth inhibition [5]: -40.2%
growth inhibition [6]: -15.6%

COC1=CC(=O)N(C)C(O)C1(C#N)OC1OC(CO)C(O)C(O)C1O (configuration not stated)
growth inhibition [1]: 5.25%
growth inhibition [2]: -12.8%
growth inhibition [3]: -7.5%
growth inhibition [4]: 18.6%
growth inhibition [5]: -17.9%
growth inhibition [6]: -40.9%

Cc1cccc(CBr)c1-c1c(C)cccc1CBr
growth inhibition [1]: -19.2%
growth inhibition [2]: 10.8%
growth inhibition [3]: 10.1%
growth inhibition [4]: -31.1%
growth inhibition [5]: 27.6%
growth inhibition [6]: -0.65%

O=C(OCCN1CCOCC1)c1cc2ccccc2oc1=O
growth inhibition [1]: 1.8%
growth inhibition [2]: 2.65%
growth inhibition [3]: 6.35%
growth inhibition [4]: -45.7%
growth inhibition [5]: -0.2%
growth inhibition [6]: -2.65%

Cc1sc2ncnc(Cl)c2c1C
growth inhibition [1]: 1.95%
growth inhibition [2]: 13.2%
growth inhibition [3]: -1.4%
growth inhibition [4]: -23%
growth inhibition [5]: 4.45%
growth inhibition [6]: 4.05%

O=C(c1ccccc1)C1CCCCN1C(=O)c1ccccc1 (configuration not stated)
growth inhibition [1]: -13.8%
growth inhibition [2]: -8.3%
growth inhibition [3]: -4.6%
growth inhibition [4]: -17.3%
growth inhibition [5]: 27.9%
growth inhibition [6]: -21.9%

CCOc1ccc(N=C2C=C(Nc3ccc(OCC)cc3)C(=Nc3ccc(OCC)cc3)C=C2Nc2ccc(OCC)cc2)cc1
growth inhibition [1]: -17.7%
growth inhibition [2]: -14.5%
growth inhibition [3]: -24.2%
growth inhibition [4]: -18.4%
growth inhibition [5]: 2.35%
growth inhibition [6]: -24.5%

O=C1CCC(C(Sc2ccccc2)(Sc2ccccc2)Sc2ccccc2)C1 (configuration not stated)
growth inhibition [1]: -5.05%
growth inhibition [2]: -21.7%
growth inhibition [3]: -22%
growth inhibition [4]: -7.2%
growth inhibition [5]: -1.55%
growth inhibition [6]: -41.4%
